The whole screen tested about 5,500 compounds, of which about 2,000 (36%) were called active. Another 18% or so got no clear call; they are omitted. No stated cut-off is given here; in the data, active means normalized growth mostly below about 0.91 (no sharp cut-off); inconclusive means no clear call, values can overlap the other calls; inactive means mostly above about 0.92. Some of the results follow.
Experiment: chemical genetic growth profiling, strain panel (AID 1159580);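 further: tested at 20 µM; growth read once vehicle control cultures reached saturation at 30 °C; 1 = growth at the plate median or of vehicle wells; lower values mean less growth of the strain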
Conditions: growth OD

Measured: normalized growth

CC(C)CCCC(C)C1CCC2C3CC[C@H]4C[C@@H](O)CC[C@]4(C)C3CC[C@]12C (stereo not given in full)
inactive: S. cerevisiae deletion strains, locus YAL013W, strain DEP1, hits give low values 1 | S. cerevisiae deletion strains, locus YBR021W, strain FUR4, hits give low values 1 | S. cerevisiae deletion strains, locus YBR229C, strain ROT2, hits give low values 1.01 | S. cerevisiae deletion strains, locus YCL029C, strain bik1, hits give low values 1.03 | S. cerevisiae deletion strains, locus YDL035C, strain GPR1, hits give low values 1 | S. cerevisiae deletion strains, locus YDL074C, strain BRE1, hits give low values 1.02 | S. cerevisiae deletion strains, locus YDL101C, strain DUN1, hits give low values 1.01 | S. cerevisiae deletion strains, locus YDL185W, strain tfp1, hits give low values 1.01 | S. cerevisiae deletion strains, locus YDL192W, strain arf1, hits give low values 1.01 | S. cerevisiae deletion strains, locus YDR101C, strain arx1, hits give low values 1.04 | S. cerevisiae deletion strains, locus YDR162C, strain NBP2, hits give low values 0.987 | S. cerevisiae deletion strains, locus YDR318W, strain mcm21, hits give low values 0.984 | S. cerevisiae deletion strains, locus YDR388W, hits give low values 0.997 | S. cerevisiae deletion strains, locus YDR502C, strain sam2, hits give low values 1.03 | S. cerevisiae deletion strains, locus YEL061C, strain CIN8, hits give low values 0.995 | S. cerevisiae deletion strains, locus YER110C, hits give low values 1 | S. cerevisiae deletion strains, locus YER155C, strain BEM2, hits give low values 0.997 | S. cerevisiae deletion strains, locus YER167W, strain BCK2, hits give low values 0.997 | S. cerevisiae deletion strains, locus YGL078C, strain dbp3, hits give low values 1.02 | S. cerevisiae deletion strains, locus YGL086W, strain mad1, hits give low values 1.03 | S. cerevisiae deletion strains, locus YGL248W, strain PDE1, hits give low values 1 | S. cerevisiae deletion strains, locus YGR135W, strain pre9, hits give low values 0.99 | S. cerevisiae deletion strains, locus YGR229C, strain SMI1, hits give low values 1 | S. cerevisiae deletion strains, locus YGR252W, strain gcn5, hits give low values 0.96 | S. cerevisiae deletion strains, locus YHR030C, strain SLT2, hits give low values 0.996 | S. cerevisiae deletion strains, locus YHR079C, strain IRE1 (second series), hits give low values 0.995 | S. cerevisiae deletion strains, locus YHR094C, strain hxt1, hits give low values 0.995 | S. cerevisiae deletion strains, locus YHR129C, strain ARP1, hits give low values 1.01 | S. cerevisiae deletion strains, locus YHR200W, strain rpn10, hits give low values 1.01 | S. cerevisiae deletion strains, locus YIL066C, strain RNR3, hits give low values 1 | S. cerevisiae deletion strains, locus YIL073C, strain SPO22, hits give low values 1.02 | S. cerevisiae deletion strains, locus YIL125W, strain kgd1, hits give low values 1.01 | S. cerevisiae deletion strains, locus YIR030C, strain dcg1, hits give low values 1 | S. cerevisiae deletion strains, locus YJL095W, strain BCK1, hits give low values 0.997 | S. cerevisiae deletion strains, locus YJL134W, strain LCB3, hits give low values 1.01 | S. cerevisiae deletion strains, locus YJL168C, strain set2, hits give low values 1 | S. cerevisiae deletion strains, locus YJL187C, strain SWE1 (second series), hits give low values 1.01 | S. cerevisiae deletion strains, locus YJR043C, strain POL32, hits give low values 0.988 | S. cerevisiae deletion strains, locus YKL009W, strain mrt4, hits give low values 0.997 | S. cerevisiae deletion strains, locus YKL068W, hits give low values 0.999 | S. cerevisiae deletion strains, locus YKL085W, strain MDH1 (second series), hits give low values 0.994 | S. cerevisiae deletion strains, locus YKL085W, strain MDH1, hits give low values 0.994 | S. cerevisiae deletion strains, locus YKL190W, strain CNB1, hits give low values 0.994 | S. cerevisiae deletion strains, locus YKR001C, strain vps1, hits give low values 1.01 | S. cerevisiae deletion strains, locus YLR039C, strain RIC1, hits give low values 1.05 | S. cerevisiae deletion strains, locus YLR058C, strain SHM2, hits give low values 0.987 | S. cerevisiae deletion strains, locus YLR102C, strain apc9, hits give low values 1.01 | S. cerevisiae deletion strains, locus YLR262C, strain YPT6, hits give low values 1.08 | S. cerevisiae deletion strains, locus YLR268W, strain sec22, hits give low values 1.04 | S. cerevisiae deletion strains, locus YLR330W, strain CHS5, hits give low values 0.989 | S. cerevisiae deletion strains, locus YLR342W, strain FKS1 (second series), hits give low values 1.01 | S. cerevisiae deletion strains, locus YLR371W, strain rom2, hits give low values 1 | S. cerevisiae deletion strains, locus YLR418C, strain cdc73, hits give low values 1.01 | S. cerevisiae deletion strains, locus YML016C, strain PPZ1, hits give low values 1.01 | S. cerevisiae deletion strains, locus YML032C, strain rad52, hits give low values 0.975 | S. cerevisiae deletion strains, locus YML124C, strain tub3, hits give low values 0.996 | S. cerevisiae deletion strains, locus YMR078C, strain ctf18, hits give low values 1 | S. cerevisiae deletion strains, locus YMR223W, strain ubp8, hits give low values 0.989 | S. cerevisiae deletion strains, locus YMR263W, strain SAP30, hits give low values 0.999 | S. cerevisiae deletion strains, locus YMR307W, strain GAS1, hits give low values 1.06 | S. cerevisiae deletion strains, locus YNL067W, strain RPL9B, hits give low values 1.01 | S. cerevisiae deletion strains, locus YNL128W, strain TEP1, hits give low values 0.972 | S. cerevisiae deletion strains, locus YNL233W, strain BNI4, hits give low values 1.01 | S. cerevisiae deletion strains, locus YNL250W, strain rad50, hits give low values 0.997 | S. cerevisiae deletion strains, locus YNL271C, strain bni1, hits give low values 1.01 | S. cerevisiae deletion strains, locus YNL298W, strain CLA4, hits give low values 1 | S. cerevisiae deletion strains, locus YNL307C, strain MCK1, hits give low values 1.01 | S. cerevisiae deletion strains, locus YNL322C, strain KRE1, hits give low values 0.998 | S. cerevisiae deletion strains, locus YNR052C, strain pop2, hits give low values 0.996 | S. cerevisiae deletion strains, locus YOL012C, strain htz1 1.64 | S. cerevisiae deletion strains, locus YOL147C, strain pex11, hits give low values 1 | S. cerevisiae deletion strains, locus YOR061W, strain CKA2, hits give low values 0.997 | S. cerevisiae deletion strains, locus YOR069W, strain VPS5, hits give low values 1 | S. cerevisiae deletion strains, locus YOR136W, strain idh2, hits give low values 1.01 | S. cerevisiae deletion strains, locus YOR144C, strain elg1, hits give low values 1 | S. cerevisiae deletion strains, locus YOR184W, strain ser1, hits give low values 1.03 | S. cerevisiae deletion strains, locus YOR316C, strain cot1, hits give low values 1 | S. cerevisiae deletion strains, locus YPL055C, strain LGE1, hits give low values 0.992 | S. cerevisiae deletion strains, locus YPL241C, strain CIN2, hits give low values 0.99 | S. cerevisiae deletion strains, locus YPR119W, strain clb2, hits give low values 0.998 | S. cerevisiae deletion strains, locus YPR141C, strain kar3, hits give low values 1 | S. cerevisiae deletion strains, locus YPR163C, strain tif3, hits give low values 1 | S. cerevisiae deletion strains, locus YPR167C, strain met16, hits give low values 0.994 | S. cerevisiae deletion strains, strain wtn01, hits give low values 1.04 | S. cerevisiae strains, strain wild type, hits give low values 0.976

Reference: PubChem BioAssay AID1159580 (chemical genetic matrix, 2015)
